From PubChem BioAssay (NCI)
The panel holds about 83,000 compounds, 20% with a hit somewhere; the sample as a whole holds those more often.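 Activity criterion: percent growth below 10, measured after cells in 96-well plates were exposed to a single compound concentration for 48 hours.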 Values without a mark were called inactive. Activity calls are given as the source filed them.

Experiments:
Experiment in all cases: NCI-60 one-dose screen, 48 h (100 = growth as untreated, 0 = no growth, -100 = all killed)
Settings in all cases: 10 µM unless noted
SR leukemia = test system: SR leukemia
RPMI-8226 leukemia = test system: RPMI-8226 leukemia
OVCAR-8 ovarian = test system: OVCAR-8 ovarian
OVCAR-5 ovarian = test system: OVCAR-5 ovarian
OVCAR-4 ovarian = test system: OVCAR-4 ovarian
SK-OV-3 ovarian = test system: SK-OV-3 ovarian
IGROV1 ovarian = test system: IGROV1 ovarian
OVCAR-3 ovarian = test system: OVCAR-3 ovarian
HS 578T breast = test system: HS 578T breast
NCI/ADR-RES ovarian = test system: NCI/ADR-RES ovarian
T-47D breast = test system: T-47D breast
BT-549 breast = test system: BT-549 breast
MDA-MB-435 melanoma = test system: MDA-MB-435 melanoma
SW-620 colon = test system: SW-620 colon
MCF7 breast = test system: MCF7 breast
HCT-116 colon = test system: HCT-116 colon
HCC-2998 colon = test system: HCC-2998 colon
KM12 colon = test system: KM12 colon
MDA-MB-468 breast = test system: MDA-MB-468 breast

| Compound | growth (SR leukemia) | growth (RPMI-8226 leukemia) | growth (OVCAR-8 ovarian) | growth (OVCAR-5 ovarian) | growth (OVCAR-4 ovarian) | growth (SK-OV-3 ovarian) | growth (IGROV1 ovarian) | growth (OVCAR-3 ovarian) | growth (HS 578T breast) | growth (NCI/ADR-RES ovarian) | growth (T-47D breast) | growth (BT-549 breast) | growth (MDA-MB-435 melanoma) | growth (SW-620 colon) | growth (MCF7 breast) | growth (HCT-116 colon) | growth (HCC-2998 colon) | growth (KM12 colon) | growth (MDA-MB-468 breast) |
| --- | --- | --- | --- | --- | --- | --- | --- | --- | --- | --- | --- | --- | --- | --- | --- | --- | --- | --- | --- |
| O=C(N=Nc1c(O)[nH]c2ccc([N+](=O)[O-])cc12)c1ccc2nc(-c3ccccc3)[nH]c2c1 | 30.9% | 110% | 65.1% | 107% | 45.8% | 96.9% | 76.9% | -13.2% (active) | 62.6% | 103% | 12.5% | 53.4% | 79.1% | 83.8% | 18.7% | 10.7% | 27.4% | 99.5% | 10.6% |
| N/C(=N\c1nc2ccccc2s1)NC(=O)Nc1ccccc1Br | 12.1% | -0.145% (active) | -55.7% (active) | -17% (active) | -59.1% (active) | -6.97% (active) | 11.5% | -72.3% (active) | -5.34% (active) | -57.1% (active) | 45.3% | -7.4% (active) | -63.9% (active) | 5.64% (active) | 8.24% (active) | -51.4% (active) | -21% (active) | -48.2% (active) | -29.3% (active) |
| CCCSc1nc(NCCc2c[nH]c3ccccc23)c(C#N)c(-c2ccccc2)n1 | 8.87% (active) | 44.5% | 82.1% | 91.8% | 82.1% | 91% | 100% | 100% | 66.8% | 69% | 16.1% | 89.3% | 83.4% | 56.9% | 24.9% | 32% | 59.9% | 42.1% | 53.8% |
| Cc1cccc(Nc2nc3ccccc3nc2/C=C/c2ccc(F)cc2)c1 | 87.2% | 91.8% | 85.1% | 101% | 88.9% | 105% | 75.3% | 108% | 83.8% | 91.1% | 78.9% | 99.2% | 96.8% | 88.2% | 60.9% | 81% | 94.2% | 96.5% | 90% |
| CC(=O)Nc1ccc(-n2cnc3ccc(-c4ccc(O)cc4)cc32)cc1 | 15.8% | 38.9% | 42.1% | 72.2% | 67.3% | 66.8% | 27.2% | 54.3% | 8.57% (active) | 84.4% | 47.9% | 51.4% | 44.7% | 39.2% | 10.6% | 20.2% | 66.3% | 17.8% | 22% |
| C=CC[N+](C)(C)CCn1c2ccccc2c2nc3cc(C)c(C)cc3nc21 | 85% | 95.1% | 98.4% | 111% | 95% | 96.7% | 42.6% | 96.4% | 56.2% | 108% | 99.9% | 54.6% | 99.6% | 94.6% | 80% | 98.4% | 96.2% | 99% | -2.23% (active) |
| Cc1ccc(/C=C/c2n(Cc3ccc4ccccc4c3)c3ccccc3[n+]2Cc2ccc3ccccc3c2)cc1 | -34.2% (active) | -71% (active) | -59.8% (active) | -94% (active) | -70.5% (active) | -87.1% (active) | -76% (active) | -83.3% (active) | -46.2% (active) | -48.1% (active) | -51.1% (active) | -69.9% (active) | -78.2% (active) | -75.1% (active) | -78.3% (active) | -40.8% (active) | -87.3% (active) | -88.5% (active) | -78.6% (active) |
| O=C(Cn1nc(-c2ccccc2)ccc1=O)N/N=C/c1ccc(N2CCOCC2)cc1 | 85.9% | 87.8% | 102% | 107% | 93.9% | 107% | 113% | 103% | 86.6% | 95.5% | 69.4% | 121% | 97.6% | 102% | 83.8% | 103% | 113% | 102% | 104% |
| Cc1ccccc1[C@H]1C(C(=O)c2ccc(Cl)cc2)C2(N[C@@H]1c1ccccc1)C(=O)Nc1ccc(Cl)cc12 (some centres not stated) | -23.6% (active) | -11.8% (active) | -69.2% (active) | -55.8% (active) | 11.2% | 1.06% (active) | 2.05% (active) | -52.4% (active) | 6.9% (active) | -65.7% (active) | 13% | -29.4% (active) | -35.4% (active) | -9.32% (active) | -22.3% (active) | -84.6% (active) | -54.2% (active) | -24.3% (active) | -19.1% (active) |
| O=S(=O)(Nc1cccc(-n2cnc3cc(-c4ccc(O)cc4)ccc32)c1)C1CC1 | 13.2% | 23.9% | 19.8% | 47.1% | 48.3% | 35.6% | 35.3% | 2.82% (active) | -20.1% (active) | 25.1% | 27.3% | 14.3% | -21.3% (active) | 31.1% | 21.8% | 13.4% | 40.8% | 6.07% (active) | 3.78% (active) |
| O=C1NC(=O)c2c1c1c3cc(Br)ccc3[nH]c1c1oc3ccc(F)cc3c21 | 4.79% (active) | 14.8% | -44.7% (active) | 51.7% | -88% (active) | -5.1% (active) | -46.9% (active) | -33.3% (active) | -34.9% (active) | 10% | -20.1% (active) | 15.1% | 33.7% | 3.59% (active) | -47.5% (active) | 0.579% (active) | -9.47% (active) | 15.1% | -51.8% (active) |
| COc1ccc2[nH]cc(-c3nnc(N)nc3-c3c[nH]c4ncc(Br)cc34)c2c1 | 67.8% | 76.8% | 82.5% | 97.9% | 96.6% | 76.2% | 48.3% | 104% | 70.1% | 97.9% | 53.8% | 93% | 102% | 88.8% | 62.2% | 75.2% | 110% | 91.4% | 79.9% |
| CN(C)CCOc1ccc(C(=O)C2[C@H](c3ccc(Cl)cc3)[C@@H](c3ccccc3)NC23C(=O)Nc2ccccc23)cc1 (some centres not stated) | -18% (active) | 49.7% | 88.1% | 85.8% | 70.6% | 121% | 80.2% | 73.2% | 77.4% | 86.4% | 67.9% | 81.8% | 44.6% | -57.7% (active) | -20.8% (active) | 22% | -59.9% (active) | 33.4% | -26% (active) |
